Assay outcomes as filed in PubChem BioAssay.
Hits are enriched below; roughly 17% of the tested compounds scored in any of these assays.
TDP1 inh = qHTS Assay for Inhibitors of Tyrosyl-DNA Phosphodiesterase (TDP1) | recombinant TDP1, AlphaScreen DNA substrate cleavage | 350,000 compounds, 0.28% hits | Potency, µM (highest dose often 130 µM), hits mostly inhibitors; also: nearly all actives have a fitted effect of over 40% in size
Target sequence (Q9NUW8 whole entry, looked up): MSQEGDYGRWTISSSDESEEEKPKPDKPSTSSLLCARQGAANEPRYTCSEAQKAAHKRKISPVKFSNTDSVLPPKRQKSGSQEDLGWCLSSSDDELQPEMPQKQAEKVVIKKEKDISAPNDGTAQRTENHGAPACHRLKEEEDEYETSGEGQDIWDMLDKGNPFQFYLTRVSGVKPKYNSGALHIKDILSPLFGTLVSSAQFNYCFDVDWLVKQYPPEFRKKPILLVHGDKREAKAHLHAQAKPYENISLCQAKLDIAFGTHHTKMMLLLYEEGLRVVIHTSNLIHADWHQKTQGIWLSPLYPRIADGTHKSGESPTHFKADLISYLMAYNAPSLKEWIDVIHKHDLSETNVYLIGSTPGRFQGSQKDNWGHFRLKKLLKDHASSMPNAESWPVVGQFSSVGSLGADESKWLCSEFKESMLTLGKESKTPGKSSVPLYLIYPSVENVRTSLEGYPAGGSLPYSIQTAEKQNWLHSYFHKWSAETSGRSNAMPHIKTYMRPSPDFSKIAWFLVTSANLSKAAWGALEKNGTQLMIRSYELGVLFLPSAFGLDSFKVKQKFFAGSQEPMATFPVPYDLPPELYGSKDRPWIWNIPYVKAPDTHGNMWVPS
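Here, a 5' biotin and 3' phosphotyrosine-FITC DNA oligonucleotide reports Tdp1 activity: intact substrate bridges AlphaScreen beads, while cleavage leaves a 3' phosphate and drops signal. All incubations at room temperature.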
TDP1 cell CPT = qHTS for Inhibitors of human tyrosyl-DNA phosphodiesterase 1 (TDP1): qHTS in cells in presence of CPT | chicken DT40 Tdp1-/-;hTDP1 cells + 20 nM CPT, ATP luminescence, 48 h | Potency, µM (highest dose often 46.2 µM), most hits filed as inhibitors | 420,000 compounds, 12% hits | AID 686979, 2013; also: nearly all actives have a fitted effect of over 55% in size
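Chicken DT40 Tdp1-/- cells complemented with human TDP1, 400 cells/well, exposed to compounds plus 20 nM camptothecin for at least 48 h at 37 C; viability read as ATP content by CellTiter-Glo luminescence.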
ClpP mod = qHTS Assay for Activators of ClpP. purified B. subtilis ClpP, FRET peptide cleavage, 20 min. Potency, µM (highest dose often 57.5 µM). 340,000 compounds, 1.9% hits; active = well fitted falling curve with a large enough effect; inconclusive = small, poorly fitted or top-dose-only effect; inactive = no such curve, though single readings can be large or run the other way; also: the source files actives as falling curves though it sought activators and does not explain the sign; nearly all actives have a fitted effect of over 65% in size
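FRET quenching reversal measured ClpP activation: 10 microg/mL B. subtilis ClpP at pH 8 with the FRET-FV decapeptide, read at 430 nm after 320 nm excitation. The 20-min minus 0-min signal was scaled between DMSO/no-enzyme wells and ADEP (5.8 microM final).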
TDP1 cell noCPT = qHTS for Inhibitors of human tyrosyl-DNA phosphodiesterase 1 (TDP1): qHTS in cells in absence of CPT; 420,000 compounds, 15% hits; DT40 Tdp1-/- hTDP1 cells, no CPT, ATP luminescence, 48 h; AID 686978, 2013; Potency, µM (highest dose often 46.2 µM), most hits filed as inhibitors; also: nearly all actives have a fitted effect of over 55% in size
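Chicken DT40 Tdp1-/- cells complemented with human TDP1, screened without camptothecin (DMSO vehicle only), 400 cells/well. Compounds pin-transferred, cells incubated at 37 °C for at least 48 hr. Growth read as ATP-dependent luminescence (CellTiter-Glo, 30 min at RT).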
Large screens that a line does not name were inactive. Unless noted, calls follow the shape of the dose curve; as a rule, active = well fitted curve in the direction sought with a large enough effect; inconclusive = small, poorly fitted or top-dose-only effect, or another doubt; inactive = no such curve, though single readings can be large; an effect the other way counts as inactive or inconclusive.

O=C1c2cccnc2C(=O)N1Cc1ccc(S(=O)(=O)N2CCN(c3ccccc3)CC2)cc1	none
COc1cccc(Nc2ncc3nc(-c4ccc(Cl)cc4)c(=O)n(C4CC4)c3n2)c1	none (no result: TDP1 inh, ClpP mod)
COC(=O)C(Sc1ccc(Cl)cc1)C1SC(=S)N(Cc2ccccc2)C1=O (centres undefined)	TDP1 cell CPT 2.9µM, TDP1 cell noCPT 2.1µM (no result: TDP1 inh)
Cc1ccc(C)c(Nc2cc(C(=O)NC3CCCCC3)c3ccccc3n2)c1	none
CCOC(=O)c1cc(-c2ccccc2)sc1NC(=O)c1cc(OC)c(OC)c(OC)c1	TDP1 cell CPT inconclusive, ClpP mod inconclusive, TDP1 cell noCPT 18.4µM
COC(=O)c1ccc(NC(=O)c2cc(-c3ccncc3)nc3ccccc23)cc1	TDP1 cell CPT inconclusive, TDP1 cell noCPT inconclusive
CCc1nnc(NS(=O)(=O)c2ccc(NC(=O)c3ccc(C#N)cc3)cc2)s1	none (no result: TDP1 inh, ClpP mod)
CCOC(=O)c1ccc(S(=O)(=O)NC2CCC(C)CC2)cc1 (centres undefined)	TDP1 cell CPT 16.4µM, TDP1 cell noCPT 20.6µM
CCN(CC)C(=O)C1CCCN(c2ncnc3c2nc2n3CCCCC2)C1 (centres undefined)	TDP1 cell noCPT inconclusive
COc1ccc(/C=N/NC(=O)c2cccs2)c2ccccc12	TDP1 cell CPT inconclusive, TDP1 cell noCPT 8.2µM (no result: TDP1 inh)
Cc1ccc(-c2nnc(Nc3ccccc3)c3ccccc23)cc1S(=O)(=O)N1CCOCC1	TDP1 cell noCPT inconclusive
COc1ccc([C@@H]2[C@@H](C)N(c3ccccc3)c3ccccc3C(=O)N2Cc2ccccc2)cc1	TDP1 cell CPT inconclusive, TDP1 cell noCPT 16µM (no result: TDP1 inh)
C/C=C/c1cnc2c(c1)C(=O)N([C@@H](C)CO)C[C@H](C)[C@@H](CN(C)S(=O)(=O)c1ccc(C)cc1)O2	TDP1 cell CPT 23µM, TDP1 cell noCPT 23µM (no result: TDP1 inh)
COc1cccc(CNC(=O)CCNS(=O)(=O)c2ccc3c(c2)CCCC(=O)N3)c1	none (no result: TDP1 cell CPT, TDP1 cell noCPT)
CCOC(=O)c1ccc2nc(C)c3c(c2c1)OC(C)C3 (centres undefined)	ClpP mod 32µM
O=C(NCCc1ccc(Cl)cc1)C1CCN(C(=O)c2ccc(F)cc2)CC1	TDP1 cell CPT inconclusive, TDP1 cell noCPT 18µM (no result: ClpP mod)
COc1ccc(-c2nnc(CSc3ncnc4sc5c(c34)CCC5)o2)cc1OC	TDP1 cell CPT inconclusive, TDP1 cell noCPT 10µM
Cn1c(=O)c2c(-c3ccccc3)n(-c3cc([N+](=O)[O-])ccc3O)cc2n(C)c1=O	none (no result: TDP1 inh)
CCN(CCCNC(=O)Cn1ncc2c([nH]c3ccccc32)c1=O)Cc1ccccc1	TDP1 cell noCPT inconclusive
CCOc1ccc(Cl)cc1C1=CC(=O)C[C@H](c2ccc(OC)cc2)C1	TDP1 cell CPT 2.9µM, TDP1 cell noCPT 4.1µM
C=CCS/C(=N\n1cnc2ccccc2c1=O)N(CC)CC	TDP1 cell CPT inconclusive, TDP1 cell noCPT 18µM
Cc1cccc(N(CC(=O)NCCC2=CCCCC2)S(C)(=O)=O)c1C	TDP1 cell CPT 16µM, TDP1 cell noCPT inconclusive
CN(C)N=Nc1nc2c(c(=O)n(C)c(=O)n2C)n1C	none
COCCNC(=O)C1(C)CCN(C(=O)c2ccc(OC)c(F)c2)C1 (centres undefined)	none (no result: TDP1 inh)
COc1ccc(/C=C2\SC(=S)N(CCC(=O)N3CCCCC3)C2=O)cc1	TDP1 cell CPT inconclusive, TDP1 cell noCPT inconclusive (no result: ClpP mod)
CC[C@]12CCCN3CCc4c(n(c5ccccc45)C(=O)C1)[C@H]32	TDP1 cell CPT 11µM, TDP1 cell noCPT 9.4µM (no result: ClpP mod)
Cc1c2cnn(CC(=O)NCCc3ccccc3)c(=O)c2c(C)n1Cc1ccccc1	TDP1 cell CPT inconclusive, TDP1 cell noCPT inconclusive
CCCCOc1ccc(C(=O)Nc2ccc3c(c2)CCCN3S(=O)(=O)c2ccc(C)cc2)cc1	TDP1 cell CPT inconclusive, TDP1 cell noCPT inconclusive
CCOc1cc2[nH]c(=O)n(CCCCCC(=O)NC3CCCC3)c(=O)c2cc1OCC	none
CC(C)C(=O)C1=Cc2cccc([N+](=O)[O-])c2OC1N1CCOCC1 (centres undefined)	TDP1 cell CPT inconclusive, TDP1 cell noCPT inconclusive
COc1ccccc1CC(=O)N1CCCC(CCC(=O)NCc2ccccc2F)C1 (centres undefined)	TDP1 cell CPT inconclusive (no result: TDP1 inh)
NC(Cc1ccc(F)cc1)c1csc(Nc2nccc(C(F)(F)F)n2)n1 (centres undefined)	TDP1 cell CPT inconclusive, TDP1 cell noCPT 14.6µM (no result: TDP1 inh)
C[C@@H]1CN([C@@H](C)CO)S(=O)(=O)c2ccc(C#CC3CCCCC3)cc2O[C@@H]1CN(C)Cc1cccnc1	TDP1 cell CPT 14.6µM, TDP1 cell noCPT 5.17µM (no result: TDP1 inh)
CN1CCc2c(sc(N)c2C(N)=O)C1	TDP1 cell CPT 25.9µM, ClpP mod 20µM, TDP1 cell noCPT 20.6µM
COc1cc(Cl)c(C)cc1NC(=O)C1CCCN(c2ncnc3onc(-c4ccc(F)cc4)c23)C1 (centres undefined)	TDP1 cell CPT 15µM, TDP1 cell noCPT 8.2µM
